# Compound activity: PubChem, National Center for Advancing Translational Sciences (NCATS)
# Epigenetic mod: epigenetic modulators derepressing GFP locus in mouse cells. Potency, µM (top dose mostly 46.1 µM), without a hit: at the top dose GFP derepression (activation). AID 597. mouse C127i GFP locus derepression, cytometry, 30 h. actives 0.09% (n = 68,000); also: % of control where 0% means no effect
#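 Read-out is the number of GFP-positive cells, scored as fluorescent objects 20 to 120 um wide, reflecting derepression of a silenced CMV-GFP reporter in murine C127i cells after 30 h compound exposure at 37 C.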
# ALOX15 inhib: blocks human 15-lipoxygenase activity; P16050; purified 15hLO-1, xylenol orange hydroperoxide absorbance; Potency, µM (doses to about 57.1 µM), without a hit: top-dose activity change, negative = inhibition, actives largely listed as inhibitors; actives 1.4% (n = 74,000); AID 887; also: potency is read from the fitted curve at half-maximal effect; % is scaled to controls: 0 for no effect and ±100 for the full control effect; nearly all actives have a fitted effect of over 55% in size
#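 Purified human 15hLO-1 (40 nM) in 25 mM Hepes pH 7.5, 0.01% Triton X-100, preincubated 15 min RT with compound, then 50 uM arachidonic acid for 6 min. Hydroperoxide read by ferrous/xylenol orange, 30 min; 573/405 nm absorbance ratio gave progress.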
# Tau fil binding: binds recombinant human tau filaments; P10636; recombinant tau filaments, thioflavin S fluorescence, 15 h; filaments grown with octadecylsulfate alongside compound; Potency, µM (doses to about 57.1 µM), for the others: at the top dose activity change, negative = inhibition; actives 2% (n = 71,000);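 also: potency is read from the fitted curve at half-maximal effect; % is scaled to controls: 0 for no effect and ±100 for the full control effect; actives lower thioflavin S fluorescence by blocking filaments or displacing dye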
#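 His-tagged recombinant human tau (exons 2, 3, 10; 1 uM final) fibrillized with 30 uM sodium octadecylsulfate, 15 h at 37 C, in pH 7.4 HEPES buffer with 10 uM thioflavine S and 5 mM DTT. Reduced ThS fluorescence (450/510 nm) marks activity.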
# UbGFP stabilizer: ubiquitin-GFP accumulation via proteasome inhibition; Ubiquitin-GFP reporter cells, proteasome inhibition, GFP fluorescence; response scale: untreated = 0%, 10 µM MG-132 = 100%; Potency, µM (doses to about 45.9 µM), for inactives: at the highest dose activation (GFP accumulation), hits mostly activators; 67,000 tested, under 10 active; AID 526; active = well fitted activation curve with a large enough effect, not every such curve was filed as active; inconclusive = small, poorly fitted or top-dose-only effect, or another doubt; inactive = no such curve, though single readings can be large or run the other way; also: potency is read from the fitted curve at half-maximal effect
#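 U2OS cells expressing ubiquitin(G76V)-GFP, seeded overnight in 0.5% FBS medium, then treated 4 hr at 37 C across 46 uM to 2.9 nM. GFP-positive cells counted by laser cytometry (488 ex/515 em); %activity scaled between basal and 10 uM MG-132.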
# 15-hLO-2 inh: blocks human 15-lipoxygenase 2 activity | actives 0.56% (n = 110,000) | purified 15hLO-2, xylenol orange hydroperoxide absorbance | Potency, µM (titrated, usually from 57.1 µM), for the others: at the highest dose activity change, negative = inhibition, usual class: inhibitors | AID 881 | O15296; also: potency is read from the fitted curve at half-maximal effect; % is scaled to controls: 0 for no effect and ±100 for the full control effect; nearly all actives have a fitted effect of over 60% in size
# Target sequence (O15296 whole entry, looked up): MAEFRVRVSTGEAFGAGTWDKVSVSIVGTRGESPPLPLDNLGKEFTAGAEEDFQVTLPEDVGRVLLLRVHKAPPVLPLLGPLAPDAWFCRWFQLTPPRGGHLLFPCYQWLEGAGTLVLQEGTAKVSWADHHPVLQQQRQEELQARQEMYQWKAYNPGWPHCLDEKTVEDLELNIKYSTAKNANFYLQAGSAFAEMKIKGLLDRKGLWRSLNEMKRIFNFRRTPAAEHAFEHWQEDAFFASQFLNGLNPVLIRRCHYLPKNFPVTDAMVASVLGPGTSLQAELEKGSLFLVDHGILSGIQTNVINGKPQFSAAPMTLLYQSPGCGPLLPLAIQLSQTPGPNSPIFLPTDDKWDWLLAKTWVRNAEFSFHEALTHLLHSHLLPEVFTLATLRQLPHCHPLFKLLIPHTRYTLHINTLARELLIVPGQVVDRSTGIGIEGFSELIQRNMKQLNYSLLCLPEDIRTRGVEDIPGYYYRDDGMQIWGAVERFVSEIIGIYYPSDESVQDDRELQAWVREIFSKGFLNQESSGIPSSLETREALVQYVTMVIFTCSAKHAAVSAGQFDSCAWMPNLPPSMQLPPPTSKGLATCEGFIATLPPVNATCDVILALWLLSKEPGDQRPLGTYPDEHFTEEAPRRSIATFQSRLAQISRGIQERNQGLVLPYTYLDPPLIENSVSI
#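 Read-out: hydroperoxide product oxidises ferrous iron, measured as xylenol orange complex via the 573-to-405 nm absorbance ratio after 30 min. Reaction: 50 nM enzyme, 15 min compound preincubation, 45 uM arachidonic acid, 90 min RT, Hepes pH 7.5 with Triton X-100.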
# HBB splice mod: hemoglobin beta splicing modulation. HBB splicing reporter cell assay, activation; EGFP reporter with mutant IVS2-654 intron; response scale: normalised to 500 nM splice-correcting PNA. Potency, µM (series often up to 46.1 µM), for the others: top-dose activation, actives largely listed as activators. actives 0.06% (n = 65,000). AID 925; also: potency is read from the fitted curve at half-maximal effect; 0% is about no effect
#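 Compounds were applied for 2 days to HeLa EGFP-654 cells, 500/well in Optimem with 2% FCS. The reporter's EGFP is disrupted by mis-splicing of beta-globin intron IVS2-654. Readout: summed well GFP fluorescence from 488 nm laser scanning; reference was 500 nM antisense […] 654 PNA.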
# * marks the source's active call; other numbers are inactive results; i = inactive; ? = inconclusive; . = no result given; [ ] = dose if it differs, or a comment. The list is not random: actives were taken first. Their share in the collection is about 2.3%. Unless noted, calls follow the shape of the dose curve; as a rule, active = well fitted curve in the direction sought with a large enough effect; inconclusive = small, poorly fitted or top-dose-only effect, or another doubt; inactive = no such curve, though single readings can be large; an effect the other way counts as inactive or inconclusive.
SMILES,Epigenetic mod,ALOX15 inhib,Tau fil binding,UbGFP stabilizer,15-hLO-2 inh,HBB splice mod
CCOc1cc(N2CCOCC2)c(OCC)cc1NC(=O)c1nc2nc(C)cc(C)n2n1,-2.1%,10.9%,25.1µM*,-3.3%,-5.0%,-0.2%[57.5 µM]
COCc1cc(=O)n2c(-c3ccc(C)cc3)n[nH]c2n1,.,2.4%,15.8µM*,-3.8%,.,0.7%
C[C@@H](N=C(N)N)C(=O)O,-3.4%[9.22 µM],4.1%[11.4 µM],-14.8%[11.4 µM],9.7%[9.17 µM],14.9%[11.4 µM],4.2%[9.22 µM]
N#CC(C(=O)OC1CCCCC1)c1nc2ccccc2nc1N1CCOCC1 (centres undefined),25.5%,1.3%,i,29.3%,19.6%,-0.8%[57.5 µM]
C=C/C(C)=C/[C@]1(C)SC(=O)C(C)=C1O,1.1%,-3.9%,-3.5%,3.2%,-4.0%,0.9%
Cc1ccc(CNC(=O)c2cc3c(=O)n4cccc(C)c4nc3n(CC3CCCO3)c2=N)cc1 (centres undefined),-2.0%,-0.3%,1.26µM*,-1.4%,1.3%,1.8%[1.84 µM]
Cc1ccc(O)c(-c2cc(-c3ccccc3C)[nH]n2)c1,-2.7%,15.8µM*,25.1µM*,-2.5%,-12.8%,1.2%
CN1CCN(c2ncc3nc(-c4ccc(Cl)cc4)c(=O)n(CCC#N)c3n2)CC1,2.4%[9.22 µM],6.4%,3.16µM*,10.0%,5.2%,-0.4%
O=C(NCc1cccnc1)[C@@H]1[C@@H](C(=O)O)[C@H]2CC[C@@H]1O2,-3.4%[9.22 µM],-2.7%[11.4 µM],15.8%[11.4 µM],-1.5%[9.17 µM],-15.3%[11.4 µM],6.1%[9.22 µM]
CCOc1cc(N2CCOCC2)c(OCC)cc1NC(=O)CCC1CCCC1,1.9%,-2.6%,-11.0%,-5.0%,-4.3%,-0.1%[57.5 µM]
COc1ccc(Oc2ncc3nc(-c4cc(F)cc(F)c4)c(=O)n(C4CC4)c3n2)cc1,2.7%[9.22 µM],5.8%,20µM*,0.0%,6.4%,-1.3%
O=C(COC(=O)c1cccc(S(=O)(=O)N2CCN(c3ccccc3)CC2)c1)NCc1ccco1,0.0%,25.1µM*,49.5%,-3.5%,-0.8%,-2.4%[57.5 µM]
CN(CC(=O)O)Cc1c[nH]c2ccccc12,6.6%[9.22 µM],-1.1%[11.4 µM],-2.1%[11.4 µM],-4.6%[9.17 µM],2.4%[11.4 µM],0.6%[9.22 µM]
O=C(O)CC12C[C@H]3C[C@@H](CC(O)(C3)C1)C2,2.2%[9.22 µM],-4.9%[11.4 µM],-4.6%[11.4 µM],-2.4%[9.17 µM],-2.0%[11.4 µM],2.6%[9.22 µM]
NC(=O)/N=C(\N)NC(=O)c1ccccc1,0.0%[9.22 µM],-3.5%[11.4 µM],2.9%[11.4 µM],8.7%[9.17 µM],-3.6%[11.4 µM],5.1%[9.22 µM]
C=CCCCC,.,4.7%,6.0%,.,-11.3%,0.3%
CCC(CC)COC(=O)C(C#N)c1nc2ccccc2nc1N1CCOCC1 (centres undefined),2.1%,-26.4%,3.16µM*,0.0%,-8.8%,-3.1%[57.5 µM]
Cc1nc2nc(-c3ccccc3)[nH]n2c(=O)c1Cc1ccccc1,-3.2%,-9.0%,19.4%,2.6%,-5.5%,-1.0%
COc1cc(CNc2ccc3[nH]c(=O)[nH]c3c2)cc(Cl)c1OCC(=O)NC(C)(C)C,-2.6%,?,10µM*,-1.3%,-0.9%,-1.2%
COc1ccc(/C=C(\C#N)C(N)=O)c(OC)c1,-2.4%[9.22 µM],-2.7%[11.4 µM],-0.1%[11.4 µM],-0.5%[9.17 µM],1.6%[11.4 µM],4.8%[9.22 µM]
O=C(NC1CCN(C(=O)N2c3ccccc3Sc3ccccc32)CC1)c1ccccc1F,.,.,.,.,15.8µM*,.
Cc1ccc(-c2[nH]nc3c2C(c2ccoc2)C(C#N)=C(N)O3)cc1C (centres undefined),2.1%,25.1µM*,-7.3%,1.7%,0.3%,-1.2%
C[C@@]12CC[C@@H]3[C@H](CCC4=CC(=O)CC[C@]43C)[C@@H]1CC[C@@H]2C(=O)COS(=O)(=O)c1ccc(Br)cc1,2.4%[9.22 µM],?,-11.1%[11.4 µM],2.9%[9.17 µM],-1.5%[11.4 µM],4.9%[9.22 µM]
Cn1cccc1C(=O)N1CCC[C@@]2(CCN(Cc3ccccc3)C2)C1,-4.3%[9.22 µM],0.8%,10.3%,15.1%,1.5%,3.1%
C=C1CC[C@@H](O)C/C1=C/C=C1\CCC[C@]2(C)[C@@H]1CC[C@H]2[C@@H](C)/C=C\[C@@H](C)C(C)C,-2.3%[9.22 µM],.,10.9%,-6.3%,.,.
O=C(O)C(Cl)(c1ccccc1)c1ccccc1,6.6%[9.22 µM],2.1%[11.4 µM],6.6%[11.4 µM],-3.7%[9.17 µM],-4.7%[11.4 µM],0.0%[9.22 µM]
COc1cc(Sc2ccc(C)cc2)c(OC)cc1N,2.6%,?,25.1µM*,-9.6%,10µM*,2.6%
CC(=O)NCCNc1ncncc1-c1ccc(N(C)C)cc1,-0.6%[9.22 µM],12.6µM*,5.8%,-3.1%,-8.0%,-0.7%
CO[C@@H]1/C=C\O[C@]2(C)Oc3c(C)c(O)c4c(O)c(c(CN5CCN(C)CC5)c(O)c4c3C2=O)NC(=O)/C(C)=C\C=C[C@@H](C)[C@@H](O)[C@H](C)[C@@H](O)[C@H](C)[C@H](OC(C)=O)[C@@H]1C,0.0%[9.22 µM],?,3.4%[11.4 µM],2.9%[9.17 µM],-6.9%[11.4 µM],5.3%[9.22 µM]
NC(=O)c1c(NC(=O)CSc2nnc(-c3ccco3)n2-c2ccccc2)sc2c1CCC2,4.3%,25.1µM*,21.6%,-0.8%,?,-2.9%
